# From PubChem BioAssay
# CYP2C9 inh = blockers of cytochrome P450 2C9 activity – biochemical, luminescence, ADME assay, primary screen. AID 777, 2007. CYP2C9 Supersomes, luciferin-H conversion. inhibition, % at 5 µM. P11712. 96,000 compounds, 20% hits;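 active = blocking of liver enzyme CYP2C9 beyond about 50% at 5 µM, limit read from the data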
# CD11b adhes enh = enhancers of CD11b/CD18 adhesion to fibrinogen, primary screen, K562 cells, luminescence | 93,000 compounds, 0.07% hits | activation, % at 10 µM | ATPlite luminescence | Integrin beta-2 (Homo sapiens) + Integrin alpha-M (Homo sapiens), P05107+P11215 | AID 1499, 2009;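 active = 10 µM primary screen giving 50% or more activity, confirmed by 40% or more on retest at that dose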
# Target sequence (P05107 whole entry, looked up, other chains not shown): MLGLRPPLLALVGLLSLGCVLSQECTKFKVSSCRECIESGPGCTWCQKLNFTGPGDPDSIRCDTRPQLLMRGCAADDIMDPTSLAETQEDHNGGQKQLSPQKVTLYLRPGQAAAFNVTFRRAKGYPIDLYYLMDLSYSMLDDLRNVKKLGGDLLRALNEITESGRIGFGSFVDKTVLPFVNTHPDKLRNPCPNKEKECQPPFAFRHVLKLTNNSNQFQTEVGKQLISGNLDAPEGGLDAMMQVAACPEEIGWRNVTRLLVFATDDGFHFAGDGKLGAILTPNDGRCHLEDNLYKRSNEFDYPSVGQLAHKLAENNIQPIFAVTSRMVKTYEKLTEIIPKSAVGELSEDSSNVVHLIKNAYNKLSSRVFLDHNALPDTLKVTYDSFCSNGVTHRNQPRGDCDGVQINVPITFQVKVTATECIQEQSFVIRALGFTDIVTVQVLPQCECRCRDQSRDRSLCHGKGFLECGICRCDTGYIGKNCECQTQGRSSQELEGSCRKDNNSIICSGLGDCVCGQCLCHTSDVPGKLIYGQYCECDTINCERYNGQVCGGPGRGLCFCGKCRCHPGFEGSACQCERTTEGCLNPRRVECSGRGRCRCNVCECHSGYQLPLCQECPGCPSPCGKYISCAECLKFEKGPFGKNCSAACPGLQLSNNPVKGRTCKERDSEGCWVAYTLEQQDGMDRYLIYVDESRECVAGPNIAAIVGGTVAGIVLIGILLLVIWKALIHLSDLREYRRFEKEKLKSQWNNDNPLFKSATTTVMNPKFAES
# CYP2C19 activ = human CYP2C19 activators, primary screen, biochemical, luminescence; Cytochrome P450 2C19 (Homo sapiens), P33261; recombinant CYP2C19, luciferin-H EGE luminescence; hits give high values; 0 = fully inhibited enzyme, 1 = untreated enzyme; activation factor at 5 µM; 96,000 tested, under 10 active; AID 1025, 2008;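 active = activation factor of at least 2 at 5 µM in the primary screen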;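 note: 0 = wells with 2.5 mM tranylcypromine and 1 = vehicle-only wells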
# CYP2C19 inhib = blockers of cytochrome P450 2C19 activity – biochemical, luminescence, ADME assay, primary screen; P33261; inhibition, % at 5 µM; AID 778, 2007; 96,000 compounds, 21% hits; CYP2C19 Supersomes, luciferin-H EGE luminescence, 30 min;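 active = CYP2C19 inhibition above a set limit at 5 µM in the primary screen, cut at about 50% in these data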;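 note: plate controls were negative control wells for no effect and 2.5 mM tranylcypromine positive control for full effect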
# CYP2C9 act = human CYP2C9 activators, primary screen, biochemical, luminescence | 96,000 compounds, 1.4% hits | activation factor at 5 µM | Cytochrome P450 2C9 (Homo sapiens), P11712 | recombinant CYP2C9, luciferin-H conversion; hits give high values; factor 1 = untreated enzyme, 0 = blocked | AID 1024, 2008;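 active = activation factor of 2 or more for CYP2C9 at a 5 µM dose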;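 note: 0 = sulfaphenazole-blocked wells and 1 = vehicle-only wells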
# Mac1 fbg inh = inhibitors of CD11b/CD18 adhesion to fibrinogen, primary screen, K562 cells, luminescence. ATPlite luminescence; Mn2+ added to activate the integrin. AID 1497, 2009. 93,000 compounds, 0.54% hits. Integrin beta-2 (Homo sapiens) + Integrin alpha-M (Homo sapiens), P05107+P11215. inhibition, % at 10 µM;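 active = primary inhibition of 50% or more at 10 µM, then 40% or more on retest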
# The depositor's hits bear a star; . = not tested or not shown. Most compounds without a hit are left out; they make up all but 28% or so of the library.
SMILES,CYP2C9 inh,CD11b adhes enh,CYP2C19 activ,CYP2C19 inhib,CYP2C9 act,Mac1 fbg inh
CCOc1cc(C=O)ccc1OCCSc1ccc(C)cc1,69.7*,-2.9,0.2,76.7*,0.3,36.8
Cc1csc(=N)n1CC(=O)N1CCc2ccccc21,-50.0,6.0,1,-0.2,1.5,0.8
O=c1[nH]c(C2CCCN(S(=O)(=O)c3ccc(F)cc3)C2)nc2c1nnn2Cc1ccccc1 (configuration not stated),18.3,1.8,0.9,5.8,0.8,-6.2
CCCCn1nc2cc(C(=O)N(CC)c3ccc(OC)cc3)ccc2c1OCC,74.9*,2.1,0.5,51.9*,0.3,-15.3
CCc1ccc(C2=Nn3c(nnc3-c3cccs3)SC2)cc1,-3.5,-5.9,1.1,-8.2,1,-10.4
CCC1Oc2ccccc2N(CC(=O)NCCCN2CCCCC2C)C1=O (configuration not stated),17.1,.,0.9,6.2,0.8,.
COc1ccc(S(=O)(=O)N2CCC(C(=O)Nc3ccc4c(c3)OCCO4)CC2)cc1OC,31.7,3.1,1.1,-5.0,0.7,0.0
Cc1nn(Cc2ccc(Cl)c(Cl)c2)c(C)c1NC(=O)c1cn(-c2ccccc2)nc1-c1ccccc1,90.3*,-1.9,1,3.3,0.1,-4.5
CC1Cc2nc(SCC(=O)Nc3ccc4c(c3)OCO4)n(CCc3ccccc3)c(=O)c2S1 (configuration not stated),84.8*,7.4,0.6,44.3,0.2,22.4
Oc1cccc(C=NCc2ccccc2)c1O,26.1,-3.3,1,-1.7,0.7,-17.3
CC(C)CCNC(=O)NC(=O)CSc1nnc(-c2ccccc2F)n1N,53.6*,3.1,0.6,44.4,0.5,-48.0
COc1ccc(NC(=O)Nc2ccccc2OC)cc1,34.4,-6.2,0.1,87.0*,0.7,-6.5
O=C(Cn1cnc2ccccc21)OCC(=O)N1CCCc2ccccc21,10.8,-3.6,0.9,14.2,0.9,-14.7
O=C1CCCN1c1ccc(CNS(=O)(=O)c2ccc(F)cc2)cc1,18.1,0.1,0.8,20.5,0.8,4.6
c1ccc(OCCOc2ncnc3ccccc23)cc1,25.4,0.3,0.4,60.3*,0.7,8.7
CCOC(CNC(=O)CCc1c(C)nc2ncnn2c1C)OCC,-17.6,2.5,1.1,-8.7,1.2,6.7
COc1ccc(/C=C/C(=O)c2c(O)ccc3c(C)cc(=O)oc23)cc1,.,-0.9,.,.,.,-9.6
CC(=O)c1cc(CC=C(C)C)c(O)c(CC=C(C)C)c1O,70.9*,13.8,0.2,83.8*,0.3,5.0
COc1ccc2c(c1)c1ncn(CCc3ccccc3)c(=O)c1n2C,92.1*,-0.7,0.4,58.5*,0.1,-0.5
O=C(O)CC(c1ccc(Cl)cc1)N1C(=O)CCC1=O (configuration not stated),9.3,-1.7,1,-3.8,0.9,-9.2
O=C(COC(=O)c1cccc(S(=O)(=O)N2CCOCC2)c1)Nc1ccc2c(c1)OCO2,60.7*,-7.3,0.3,70.3*,0.4,-6.9
COc1cccc(CN2C(=O)CCC2(C)C(=O)NC2CCCC2)c1 (configuration not stated),-78.9,-1.1,0.8,20.3,1.8,-27.9
Cc1cc(NC(=O)CSc2nc3ccc(Cl)cc3[nH]2)no1,62.1*,-5.1,0.6,40.0,0.4,-3.3
Cc1cc(C)nc(SCCC(=O)Nc2cccc3ccccc23)n1,-145.5,.,0.6,44.8,2.5*,.
Cc1nn2c(-c3cccc(NC(=O)CSc4nc5ccccc5o4)c3)nnc2c2ccccc12,92.4*,68.3,0,98.4*,0.1,-18.6
SMILES,CYP2C9 inh,CD11b adhes enh,CYP2C19 activ,CYP2C19 inhib,CYP2C9 act,Mac1 fbg inh
Cc1ccc(C)c(-n2c(Cc3cc(=O)[nH]c(=O)[nH]3)nnc2SCC(=O)NCC2CCCO2)c1 (configuration not stated),9.0,.,1.1,-10.3,0.9,.
COc1cc(C2C3C(=O)N(Cc4ccccc4)C(=O)C3ON2c2ccccc2)cc(OC)c1OC (configuration not stated),25.7,-0.3,0.4,56.9*,0.7,6.6
CCNC(=S)NN(c1ccccc1)c1ccccc1,44.3,-1.4,0,95.7*,0.6,7.3
O=C(Nc1ccccc1O)c1cc(S(=O)(=O)N2CCOCC2)ccc1Cl,23.4,.,0.8,20.7,0.8,.
CC(C)(C)NC(=O)c1ccnc(C(C)(C)C)c1,-3.0,-0.3,0.5,52.3*,1,-2.0
Cc1ccc(C(NC(N)=O)c2ccccc2C)cc1 (configuration not stated),48.8,0.0,0,99.0*,0.5,5.5
COc1ccc2c(c1)c1ncnc(N3CCN(Cc4ccc5c(c4)OCO5)CC3)c1n2C,81.5*,1.2,0.8,21.5,0.2,31.8
O=S(=O)(Nc1ccc(S(=O)(=O)N2CCCCCC2)cc1)c1cccs1,90.6*,-3.1,1.2,-18.4,0.1,-3.4
C=CC[n+]1c(-c2ccc(OCC)cc2)csc1NNC(=O)Nc1ccccc1,12.6,-8.0,0.9,6.3,0.9,86.5*
COc1cc(NS(=O)(=O)c2ccc(NC(=O)COc3ccc(C)cc3C)cc2)nc(OC)n1,69.4*,-2.7,1,1.0,0.3,-16.9
COC(=O)c1ccc(NC(=O)NS(=O)(=O)c2ccc(C)cc2)cc1,-13.0,-1.8,1.1,-5.6,1.1,6.6
O=C(NCc1cn2ccccc2n1)c1ccccc1,-0.5,1.0,0.7,34.4,1,6.1
O=C(CSc1ccc2nnc(-c3ccccn3)n2n1)NCC1CCCO1 (configuration not stated),39.9,3.5,0.8,15.6,0.6,-2.9
CSCC[C@H](NC(=O)NCc1ccc(F)cc1)C(=O)O,3.7,1.3,1,-0.1,1,-2.5
CCOc1c2ccc(C(=O)N[C@H](C)C3CCCCC3)cc2nn1CC,5.4,.,0.9,9.1,0.9,.
COc1ccc(CCn2c(-c3cc([N+](=O)[O-])cc([N+](=O)[O-])c3)nc3nc4ccccc4nc32)cc1OC,.,-5.2,.,.,.,4.0
CCS(=O)(=O)c1ccc2oc(SCC(=O)NC3CCCC(C)C3C)nc2c1 (configuration not stated),46.3,-4.7,0.5,52.0*,0.5,-1.1
